Sampled rows, rich in hits. Any-hit rate of the full collection: about 11%.
12-hLO inh = inhibitors of human 12-lipoxygenase (ALOX12); P18054; purified 12-hLO, xylenol orange hydroperoxide absorbance; Potency, µM (top dose mostly 57.1 µM), inactives show at the top dose activity change, negative = inhibition, actives largely listed as inhibitors; hit rate 0.12% among 150,000; AID 1452; also: potency is read from the fitted curve at half-maximal effect; nearly all actives have a fitted effect of over 55% in size
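Purified human 12hLO (150 nM final) was preincubated with compounds for 15 min at room temperature in 25 mM Hepes pH 7.0, 0.01% Triton X-100, then reacted with 40 uM arachidonic acid for 30 min. Hydroperoxide was detected with ferrous iron/xylenol orange.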
PNC inhibitor = inhibitors of perinucleolar compartment assembly; PC3M PTB-GFP, PNC prevalence imaging, 16 h; active compounds read low; hit rate 3.1% among 140,000; activity change (PNC), negative = inhibition, % at 10 µM;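 active = readout at or below -70, meaning at least 70% loss of cells showing the perinucleolar compartment, a nuclear body marking cancer cells; inconclusive = readout between -30 and a set limit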;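 also: plate controls were DMSO wells for no effect and camptothecin positive control wells for full effect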
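PC3M cells stably expressing PTB-GFP, 750–1000 cells/well, treated 16 h at 37 °C with compound (23 nl of library stock), in duplicate. After paraformaldehyde fixation and Hoechst stain, imaged at 20x; PNC prevalence scored by image analysis.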
ALDH1A1 inh = inhibitors of human aldehyde dehydrogenase 1A1 | hit rate 7.3% among 220,000 | Purified ALDH1A1, NADH fluorescence, propionaldehyde substrate | Potency, µM (titrated, usually from 75.3 µM), for inactives: top-dose activity, negative = inhibition, most hits filed as inhibitors; active = well fitted inhibition curve with a large enough effect, not every such curve was filed as active; inconclusive = small, poorly fitted or top-dose-only effect, or another doubt; inactive = no such curve, though single readings can be large or run the other way;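 also: potency is read from the fitted curve at half-maximal effect; plate controls were no enzyme wells and a reference inhibitor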
Target sequence (P00352 whole entry, looked up): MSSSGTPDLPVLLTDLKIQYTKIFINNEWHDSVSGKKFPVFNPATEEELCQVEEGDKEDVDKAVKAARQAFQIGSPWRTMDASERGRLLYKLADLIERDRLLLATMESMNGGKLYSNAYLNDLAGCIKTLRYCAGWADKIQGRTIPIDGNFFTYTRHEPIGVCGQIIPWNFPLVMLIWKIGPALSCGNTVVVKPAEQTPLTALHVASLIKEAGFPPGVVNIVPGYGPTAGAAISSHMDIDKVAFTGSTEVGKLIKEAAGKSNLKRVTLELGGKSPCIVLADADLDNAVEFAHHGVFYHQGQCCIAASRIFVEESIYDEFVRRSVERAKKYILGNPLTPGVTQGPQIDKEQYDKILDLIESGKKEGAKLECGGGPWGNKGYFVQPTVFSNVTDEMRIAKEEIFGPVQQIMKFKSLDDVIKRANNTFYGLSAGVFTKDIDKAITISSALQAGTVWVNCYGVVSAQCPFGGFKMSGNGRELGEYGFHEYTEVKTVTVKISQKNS
HPGD block = inhibitors of human 15-hydroxyprostaglandin dehydrogenase (HPGD); P15428; purified HPGD, NADH fluorescence kinetic, PGE2 substrate; Potency, µM, without a hit: at the highest dose activity change, negative = inhibition, actives largely listed as inhibitors; hit rate 4.3% among 150,000; active = well fitted inhibition curve with a large enough effect, not every such curve was filed as active; inconclusive = small, poorly fitted or top-dose-only effect, or another doubt; inactive = no such curve, though single readings can be large or run the other way; also: potency is read from the fitted curve at half-maximal effect
Target sequence (P15428 whole entry, looked up): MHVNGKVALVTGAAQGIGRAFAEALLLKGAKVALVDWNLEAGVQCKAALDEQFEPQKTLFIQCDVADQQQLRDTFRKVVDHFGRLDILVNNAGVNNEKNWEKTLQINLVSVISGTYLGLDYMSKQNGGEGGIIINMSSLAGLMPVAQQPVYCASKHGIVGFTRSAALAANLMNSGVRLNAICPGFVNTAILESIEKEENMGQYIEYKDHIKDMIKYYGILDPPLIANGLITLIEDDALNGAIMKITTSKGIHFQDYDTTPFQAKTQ
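NADH formation kinetics: reaction with 30 uM PGE2 and 1 mM NAD+ (final), 20 nM enzyme, Tris-HCl pH 8 with Tween 20, after 15 min compound preincubation at room temperature. Fluorescence change, last versus first of five reads.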
IMPase Li inh = membrane-permeable IMPase blocker, potentiated with lithium; CHO-M1 cells, IP1 TR-FRET (IP-One), carbachol + lithium; Potency, µM (doses to about 59.4 µM), for inactives: at the highest dose activity, negative = IMPase inhibition, hits mostly inhibitors; hit rate 0.35% among 210,000; AID 1457;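 also: IP1 builds up when IMPase is blocked and the TR-FRET signal falls; potency is read from the fitted curve at half-maximal effect; plate controls were basal vehicle for no effect and high inhibitor control for full effect; nearly all actives have a fitted effect of over 50% in size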
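Concentration–response in CHO-M1 cells, lithium-potentiated; 30 min at 37C. IP1 detected by competitive TR-FRET after 10 min lysis at RT. Hill-fitted AC50.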
IMPase inh = cell-permeable inhibitors of inositol monophosphatase (IMPase). AID 901. CHO-M1 cells, IP1 accumulation, HTRF TR-FRET ratio. 120,000 tested, under 10 active. inhibition (IP1 accumulation), % at 46.1 µM; active = well fitted curve in the direction sought with a large enough effect in the signal ratio, not every such curve was filed as active; inconclusive = small, poorly fitted or top-dose-only effect, or a change in a side signal; inactive = no such curve, though single readings can be large or run the other way; the % refers to the signal ratio;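 also: cells stimulated with carbachol in lithium chloride buffer; plate controls were DMSO basal wells for no effect and reference inhibitor wells for full effect; higher means more IMPase inhibition seen as more IP1 and lower FRET ratio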
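Seeded CHO-M1 cells were dosed with compound at up to 46 uM, stimulated with carbachol for 30 min, then lysed in IP-One detection reagents. Higher IP1 lowers the TR-FRET signal.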
An asterisk follows results filed as active; [ ] = dose if it differs, or a comment. Unless noted, calls follow the shape of the dose curve; as a rule, active = well fitted curve in the direction sought with a large enough effect; inconclusive = small, poorly fitted or top-dose-only effect, or another doubt; inactive = no such curve, though single readings can be large; an effect the other way counts as inactive or inconclusive. Unless noted, % is scaled to controls: 0 for no effect and ±100 for the full control effect.

What do the screens show for `CCCCC(CC)CNC(=O)CCS(=O)(=O)c1cccc2nonc12` (centres undefined)?
12-hLO inh: -1%; PNC inhibitor: inconclusive; ALDH1A1 inh: inconclusive; HPGD block: -7%; IMPase Li inh: 24%[38.3 µM]; IMPase inh: 14

How did FC(F)(F)c1ccccc1-c1ccc2ncnc(NCc3cccs3)c2c1 do in these assays?
ALDH1A1 inh: inconclusive; IMPase Li inh: 19%

How did COc1ccc(CC(=O)Nc2nc3ccc(F)cc3s2)cc1S(=O)(=O)N1CCOCC1 do in these assays?
12-hLO inh: 1%; PNC inhibitor: inconclusive; ALDH1A1 inh: 20µM*; HPGD block: -6%; IMPase Li inh: 12%; IMPase inh: 4

How did C=C/C1=C/Cc2ccccc2C(C[N+](=O)[O-])C(C(=O)OC)(C(=O)OC)C1 (centres undefined) do in these assays?
ALDH1A1 inh: -8%[13.5 µM]

How did COc1ccc(-n2c(Cc3cccn3C)nnc2SCC(=O)Nc2ccc(C)cc2)cc1 do in these assays?
12-hLO inh: -2%; PNC inhibitor: inconclusive; ALDH1A1 inh: inconclusive; HPGD block: -6%; IMPase Li inh: -3%; IMPase inh: -2

What do the screens show for `CSC1CCCCC1(O)CSc1nc2c(cc1C#N)CCCC2` (centres undefined)?
12-hLO inh: -14%; PNC inhibitor: inconclusive; ALDH1A1 inh: 7.9µM*; HPGD block: 7.9µM*; IMPase Li inh: 22%[38.3 µM]; IMPase inh: 6

Results for Cc1ccc(/C=N/n2cnc3sc(C)c(C)c3c2=O)o1 ?
ALDH1A1 inh: inconclusive; IMPase Li inh: 14%

What do the screens show for `CCn1nnnc1SCC(=O)Nc1cc(C)on1`?
12-hLO inh: 0%; PNC inhibitor: -2; ALDH1A1 inh: -8%; HPGD block: 6%; IMPase Li inh: -4%; IMPase inh: -9

What do the screens show for `CC1CCCN(c2nc3ccccc3nc2C(C#N)S(=O)(=O)c2ccccc2)C1` (centres undefined)?
12-hLO inh: -11%; PNC inhibitor: -15; ALDH1A1 inh: inconclusive; HPGD block: -8%; IMPase Li inh: 6%[38.3 µM]; IMPase inh: -25

How did COC(=O)/C=C/C(=O)Nc1ccc(O)c(Cl)c1 do in these assays?
12-hLO inh: -2%; PNC inhibitor: 0; ALDH1A1 inh: 13µM*; HPGD block: -13%; IMPase Li inh: 3%

What do the screens show for `COC(=O)c1cc(=O)c(O)c2c(O)c(O)ccc2c1`?
12-hLO inh: inconclusive; ALDH1A1 inh: 11µM*; HPGD block: 7.9µM*; IMPase Li inh: 31%

What do the screens show for `O=C(NCC1CCCO1)c1sc(=S)n2c1[nH]c(=O)c1ccc(C(=O)N3CCCCC3)cc12` (centres undefined)?
12-hLO inh: -16%; PNC inhibitor: -22; ALDH1A1 inh: inconclusive; HPGD block: 0.45µM*; IMPase Li inh: -9%[38.3 µM]; IMPase inh: 17

How did COc1ccccc1OCC(=O)Nc1oc(-c2ccccc2)c(-c2ccccc2)c1C#N do in these assays?
12-hLO inh: -5%; PNC inhibitor: 32; ALDH1A1 inh: -9%; HPGD block: -18%; IMPase Li inh: 39%[38.3 µM]; IMPase inh: 11

How did CN(C)C(=O)c1ccc(-c2ccc3ncnc(N4CCOCC4)c3c2)cc1 do in these assays?
ALDH1A1 inh: -13%; IMPase Li inh: 27%

Results for O=C(O)c1ccccc1Sc1ncnc2sc3c(c12)CCC3 ?
ALDH1A1 inh: -3%; IMPase Li inh: 8.9µM*

How did Cc1cc(C)cc(NC(=S)NCC2CCCO2)c1 (centres undefined) do in these assays?
12-hLO inh: -9%; PNC inhibitor: inconclusive; ALDH1A1 inh: -9%; HPGD block: 14µM*; IMPase Li inh: -19%[38.3 µM]; IMPase inh: 10

Results for COc1cc(C2c3sc(=O)[nH]c3SC3C4CCC(C4)C23)ccc1O (centres undefined) ?
12-hLO inh: -12%; PNC inhibitor: 115; ALDH1A1 inh: inconclusive; HPGD block: -4%; IMPase Li inh: 9%[38.3 µM]; IMPase inh: 10

What do the screens show for `Cc1ccc(NC(=O)CN2C(=O)NC3(CCC(C)CC3)C2=O)c(Cl)c1` (centres undefined)?
12-hLO inh: -1%; PNC inhibitor: -127*; ALDH1A1 inh: -10%; HPGD block: -10%; IMPase Li inh: -9%[38.3 µM]; IMPase inh: -9

What do the screens show for `CC(=O)[C@H]1CC[C@H]2[C@@H]3C=CC4=CC(=O)CC[C@@]4(C)[C@H]3CC[C@]12C`?
12-hLO inh: -1%[25.6 µM]; ALDH1A1 inh: inconclusive; HPGD block: -7%; IMPase Li inh: 9%; IMPase inh: 6[20.6 µM]

Results for CN(CC(=O)Nc1ccccc1-c1ccccc1)Cc1ccccc1Cl ?
ALDH1A1 inh: inconclusive; IMPase Li inh: 19%

What do the screens show for `COc1ccc(CC(=O)Nc2sc3c(c2C(=O)Nc2ccc(C)cc2)CCCCC3)cc1`?
IMPase inh: -6

What do the screens show for `O=c1ncccn1[C@@H]1O[C@H](CO)C(O)[C@@H]1O` (some centres undefined)?
12-hLO inh: 4%[0.00818 µM]; ALDH1A1 inh: -8%; HPGD block: -26%; IMPase Li inh: -1%

How did CCOC(=O)/C(C#N)=C1/C(=O)N(Cc2ccccc2)c2ccccc21 do in these assays?
ALDH1A1 inh: 0.11µM*; IMPase Li inh: 0%

What do the screens show for `COC(=O)c1c(NC(=O)CSc2nnnn2-c2ccccc2)sc2c1CCCC2`?
12-hLO inh: -2%; PNC inhibitor: -9; ALDH1A1 inh: -4%; HPGD block: -19%; IMPase Li inh: 8%[38.3 µM]; IMPase inh: 10

Results for Cn1ncc2c(NCc3ccccc3)ncnc21 ?
12-hLO inh: 3%; PNC inhibitor: 22; ALDH1A1 inh: -4%; HPGD block: -28%; IMPase Li inh: -10%[38.3 µM]; IMPase inh: 5

Results for COc1ccc(NC(=O)N(C2CCCCC2)C(C)c2cccnc2)c(OC)c1 (centres undefined) ?
12-hLO inh: 0%; PNC inhibitor: -85*; ALDH1A1 inh: 1%; HPGD block: -4%; IMPase Li inh: 6%[38.3 µM]; IMPase inh: 10

How did O=C(NCCCN1CCCC1=O)c1ccc2c(=O)n(-c3ccc(F)cc3)c(=S)[nH]c2c1 do in these assays?
ALDH1A1 inh: 14µM*; IMPase Li inh: 9%

How did C#CCCCO/N=C1/C[C@@H](O)[C@@H](O)[C@@H]2[C@@H]3C(=O)N(C4CCCCC4)C(=O)[C@H]3CC[C@@H]12 do in these assays?
ALDH1A1 inh: 3%[13.5 µM]

High-throughput results deposited in PubChem by National Center for Advancing Translational Sciences (NCATS).
